Laboratory results from PubChem BioAssay (NCATS).
Records with an inconclusive call do not appear. Activity calls are given as the source filed them. Unless noted, calls come from the whole dose curve.

Tests used:
[1] = molecular target: T1, Tyrosine-protein phosphatase non-receptor type substrate 1 (Homo sapiens) + Leukocyte surface antigen CD47 (Homo sapiens) (UniProt P78324+Q08722); assay: CD47-SIRPalpha protein protein interaction - LANCE assay qHTS validation (AID 1347057; active = well fitted curve in the direction sought with a large enough effect in the signal ratio, with a control signal flat, not every such curve was filed as active; the % refers to the signal ratio; note: series mostly up to about 38 µM)
In short: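 First, His-tagged CD47 and Eu-labelled anti-His antibody met the compound for 30 min; next, site-specifically biotinylated SIRPalpha was added for 30 min; finally streptavidin-APC was added before reading the TR-FRET ratio.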

[2] = molecular target: T1, Tyrosine-protein phosphatase non-receptor type substrate 1 (Homo sapiens) + Leukocyte surface antigen CD47 (Homo sapiens); assay: CD47-SIRPalpha protein protein interaction - HTRF assay qHTS validation (AID 1347058; active = well fitted curve in the direction sought with a large enough effect in the signal ratio, not every such curve was filed as active; the % refers to the signal ratio; note: series mostly up to about 38 µM)
In short: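 TR-FRET read (Ch1/Ch2 ratio) of soluble extracellular CD47 and Avi-biotinylated SIRPalpha domains in PBS pH 7.4 with 0.05% IGEPAL; 7-point compound titration. Sequential 30 min room-temperature steps; non-biotinylated SIRPalpha as control inhibitor.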

[3] = molecular target: T1, Tyrosine-protein phosphatase non-receptor type substrate 1 (Homo sapiens) + Leukocyte surface antigen CD47 (Homo sapiens); assay: CD47-SIRPalpha protein protein interaction - Alpha assay qHTS validation (AID 1347059; active = well fitted curve in the direction sought with a large enough effect; an effect the other way counts as inactive or inconclusive;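 note: bead proximity luminescence from CD47 binding SIRPalpha after compound preincubation with SIRPalpha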)
In short: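 Soluble extracellular domains: Avi-tag biotinylated SIRPalpha (25 nM) preincubated 30 min RT with compound, then 6His-CD47 (12.5 nM) 30 min; Ni-NTA acceptor and streptavidin donor beads (10 ug/mL) 30 min, AlphaScreen read. PBS pH 7.4, 0.05% IGEPAL.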

[4] = molecular target: Parathyroid hormone/parathyroid hormone-related peptide receptor (Homo sapiens) (UniProt Q03431); assay: qHTS for PTHR1 Agonists: Optimization Screen against the NCGC LOPAC library (AID 1347079; active = well fitted curve in the direction sought with a large enough effect; an effect the other way counts as inactive or inconclusive;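 note: GloSensor cAMP luminescence in HEK-293 GP2 cells expressing human PTHR1 with IBMX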)
In short: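 Compounds were tested across a qHTS titration. PTHR1-expressing GP2 cells report cAMP rises via GloSensor luminescence after 1 hr compound exposure at 37C with IBMX present.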

[5] = qHTS for Inhibitors of the Functional Ribonucleoprotein Complex (vRNP) of Lassa (LASV) Arenavirus: LASV Primary Screen - GLuc reporter signal (AID 1347082; calls by dose curve; tested in HEK293 reporter line; note: nearly all actives have a fitted effect of over 60% in size; note: potency is the fitted concentration of half-maximal effect)
[6] = qHTS for Inhibitors of the Functional Ribonucleoprotein Complex (vRNP) of Lassa (LASV) Arenavirus: Viability assay - alamar blue signal for LASV Primary Screen (AID 1347083; calls by dose curve; tested in HEK293 reporter line; note: nearly all actives have a fitted effect of over 80% in size; note: potency is the fitted concentration of half-maximal effect)
[7] = qHTS for Inhibitors of the Functional Ribonucleoprotein Complex (vRNP) of Lymphocytic Choriomeningitis Arenaviruses (LCMV): Viability assay - alamar blue signal for LCMV Primary Screen (AID 1347085; calls by dose curve; tested in HEK293 reporter line; note: nearly all actives have a fitted effect of over 80% in size; note: potency is the fitted concentration of half-maximal effect)
[8] = molecular target: Nucleoprotein (Lymphocytic choriomeningitis virus (strain Armstrong)) (UniProt P09992); assay: qHTS for Inhibitors of the Functional Ribonucleoprotein Complex (vRNP) of Lymphocytic Choriomeningitis Arenaviruses (LCMV): LCMV Primary Screen - GLuc reporter signal (AID 1347086); note: nearly all actives have a fitted effect of over 70% in size; note: potency is the fitted concentration of half-maximal effect
[9] = qHTS of pediatric cancer cell lines to identify multiple opportunities for drug repurposing: Primary screen for TC32 cells (AID 1347089; active = well fitted curve in the direction sought with a large enough effect; an effect the other way counts as inactive or inconclusive; note: nearly all actives have a fitted effect of over 60% in size)
In short: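 qHTS, TC32, 48 h drug treatment, CellTiter-Glo luminescence as a proxy for metabolically active cells; primary top concentration 46 µM (MIPE 11-pt, NPC 8-pt); confirmatory 11-pt.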

[10] = qHTS of pediatric cancer cell lines to identify multiple opportunities for drug repurposing: Primary screen for DAOY cells (AID 1347090; active = well fitted curve in the direction sought with a large enough effect; an effect the other way counts as inactive or inconclusive; note: series mostly up to about 46 µM; nearly all actives have a fitted effect of over 55% in size)
In short: (§1)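 Eight- or eleven-point concentration series, 48 h treatment at 37 degrees C in growth media; readout CellTiter-Glo luminescence. Potency and efficacy were taken from the concentration-response curves.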

[11] = qHTS of pediatric cancer cell lines to identify multiple opportunities for drug repurposing: Primary screen for SJ-GBM2 cells (AID 1347091; active = well fitted curve in the direction sought with a large enough effect; an effect the other way counts as inactive or inconclusive)
In short: as §1

[12] = qHTS of pediatric cancer cell lines to identify multiple opportunities for drug repurposing: Primary screen for A673 cells (AID 1347092; active = well fitted curve in the direction sought with a large enough effect; an effect the other way counts as inactive or inconclusive; note: nearly all actives have a fitted effect of over 45% in size)
In short: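 Luminescence from CellTiter-Glo, taken after 15 min at room temperature, served as the proxy for metabolically active cells following 48 h treatment. Both potency and efficacy were taken from curves fitted to the titration data.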

[13] = qHTS of pediatric cancer cell lines to identify multiple opportunities for drug repurposing: Primary screen for SK-N-MC cells (AID 1347093; active = well fitted curve in the direction sought with a large enough effect; an effect the other way counts as inactive or inconclusive; note: series mostly up to about 46 µM)
In short: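 Metabolically active cells were quantified by ATP-dependent luminescence (CellTiter-Glo, 15 min at room temperature) following 48 h treatment. Cells had been plated at 500-1,000 per well and settled for 5 h beforehand.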

[14] = qHTS of pediatric cancer cell lines to identify multiple opportunities for drug repurposing: Primary screen for BT-37 cells (AID 1347094; active = well fitted curve in the direction sought with a large enough effect; an effect the other way counts as inactive or inconclusive; note: series mostly up to about 57 µM)
In short: (§2)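 Following a 5-hour attachment period, cells at 500-1,000/well received compounds and were cultured for 48 hours. CellTiter-Glo was added and luminescence read to estimate viable, metabolically active cells.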

[15] = qHTS of pediatric cancer cell lines to identify multiple opportunities for drug repurposing: Primary screen for NB-EBc1 cells (AID 1347095; active = well fitted curve in the direction sought with a large enough effect; an effect the other way counts as inactive or inconclusive)
In short: as §2

[16] = qHTS of pediatric cancer cell lines to identify multiple opportunities for drug repurposing: Primary screen for U-2 OS cells (AID 1347096; active = well fitted curve in the direction sought with a large enough effect; an effect the other way counts as inactive or inconclusive; note: nearly all actives have a fitted effect of over 50% in size)
In short: (§3)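 Cells (500-1,000/well) in growth media were settled 5 h at 37 degrees C, then given compounds for 48 h. Viability was read as CellTiter-Glo luminescence. Primary runs used MIPE at 11 points (0.78 nM-46 µM) and NPC at 8 points (0.59 nM-46 µM); follow-ups used 11 points.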

[17] = qHTS of pediatric cancer cell lines to identify multiple opportunities for drug repurposing: Primary screen for Saos-2 cells (AID 1347097; active = well fitted curve in the direction sought with a large enough effect; an effect the other way counts as inactive or inconclusive; note: nearly all actives have a fitted effect of over 40% in size)
In short: as §2

[18] = qHTS of pediatric cancer cell lines to identify multiple opportunities for drug repurposing: Primary screen for SK-N-SH cells (AID 1347098; active = well fitted curve in the direction sought with a large enough effect; an effect the other way counts as inactive or inconclusive;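 note: DMSO served as neutral control and bortezomib at 2.3 µM as positive control; nearly all actives have a fitted effect of over 65% in size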)
In short: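 Cells (500-1,000/well) rested 5 h, then received compounds for 48 h; metabolically active cells were measured by CellTiter-Glo luminescence. Final concentrations spanned up to 46 µM (MIPE, 11-point) or 0.59 nM-46 µM (NPC, 8-point) in primary screens, 11-point in follow-ups.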

[19] = qHTS of pediatric cancer cell lines to identify multiple opportunities for drug repurposing: Primary screen for NB1643 cells (AID 1347099; active = well fitted curve in the direction sought with a large enough effect; an effect the other way counts as inactive or inconclusive; note: nearly all actives have a fitted effect of over 50% in size)
In short: as §2

[20] = qHTS of pediatric cancer cell lines to identify multiple opportunities for drug repurposing: Primary screen for LAN-5 cells (AID 1347100; active = well fitted curve in the direction sought with a large enough effect; an effect the other way counts as inactive or inconclusive)
In short: as §3

Measured: Potency

Sequence of Nucleoprotein (Lymphocytic choriomeningitis virus (strain Armstrong)) (P09992 whole entry, looked up): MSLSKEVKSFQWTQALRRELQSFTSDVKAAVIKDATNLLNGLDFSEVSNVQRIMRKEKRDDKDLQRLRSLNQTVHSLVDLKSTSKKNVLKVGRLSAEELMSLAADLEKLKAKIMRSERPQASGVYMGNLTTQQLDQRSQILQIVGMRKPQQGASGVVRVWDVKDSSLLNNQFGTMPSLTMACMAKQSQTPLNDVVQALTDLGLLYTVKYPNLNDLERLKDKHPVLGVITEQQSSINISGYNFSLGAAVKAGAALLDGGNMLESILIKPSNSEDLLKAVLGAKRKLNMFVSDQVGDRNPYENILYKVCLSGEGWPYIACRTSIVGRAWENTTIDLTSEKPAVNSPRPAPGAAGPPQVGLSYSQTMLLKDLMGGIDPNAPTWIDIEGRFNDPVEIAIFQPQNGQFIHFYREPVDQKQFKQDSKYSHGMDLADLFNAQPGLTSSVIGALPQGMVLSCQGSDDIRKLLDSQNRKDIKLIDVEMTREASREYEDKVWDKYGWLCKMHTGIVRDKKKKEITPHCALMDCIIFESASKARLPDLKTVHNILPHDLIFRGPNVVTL
T1 sequence (P78324 whole entry, looked up): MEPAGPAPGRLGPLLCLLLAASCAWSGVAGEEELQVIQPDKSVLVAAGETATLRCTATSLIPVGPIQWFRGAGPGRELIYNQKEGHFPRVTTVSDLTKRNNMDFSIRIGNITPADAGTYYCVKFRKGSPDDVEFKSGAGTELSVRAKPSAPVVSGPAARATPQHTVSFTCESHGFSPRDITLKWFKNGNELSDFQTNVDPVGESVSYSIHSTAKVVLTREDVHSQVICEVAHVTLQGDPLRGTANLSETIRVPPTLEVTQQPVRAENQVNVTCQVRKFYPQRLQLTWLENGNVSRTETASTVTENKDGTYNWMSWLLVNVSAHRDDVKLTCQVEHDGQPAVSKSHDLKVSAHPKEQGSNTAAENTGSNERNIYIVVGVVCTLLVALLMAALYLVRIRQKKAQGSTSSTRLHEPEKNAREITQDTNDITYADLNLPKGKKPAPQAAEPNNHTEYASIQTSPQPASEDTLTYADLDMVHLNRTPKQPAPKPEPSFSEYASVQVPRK
T1 sequence (Q08722 whole entry, looked up): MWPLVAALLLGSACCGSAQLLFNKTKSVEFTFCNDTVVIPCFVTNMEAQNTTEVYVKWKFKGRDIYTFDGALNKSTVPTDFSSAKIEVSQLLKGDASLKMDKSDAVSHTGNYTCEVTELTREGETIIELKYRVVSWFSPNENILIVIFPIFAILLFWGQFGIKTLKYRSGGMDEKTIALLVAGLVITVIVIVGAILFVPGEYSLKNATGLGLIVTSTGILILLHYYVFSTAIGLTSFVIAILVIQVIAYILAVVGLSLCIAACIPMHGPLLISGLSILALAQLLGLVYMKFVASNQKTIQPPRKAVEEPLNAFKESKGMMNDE
Sequence of Parathyroid hormone/parathyroid hormone-related peptide receptor (Homo sapiens) (Q03431 whole entry, looked up): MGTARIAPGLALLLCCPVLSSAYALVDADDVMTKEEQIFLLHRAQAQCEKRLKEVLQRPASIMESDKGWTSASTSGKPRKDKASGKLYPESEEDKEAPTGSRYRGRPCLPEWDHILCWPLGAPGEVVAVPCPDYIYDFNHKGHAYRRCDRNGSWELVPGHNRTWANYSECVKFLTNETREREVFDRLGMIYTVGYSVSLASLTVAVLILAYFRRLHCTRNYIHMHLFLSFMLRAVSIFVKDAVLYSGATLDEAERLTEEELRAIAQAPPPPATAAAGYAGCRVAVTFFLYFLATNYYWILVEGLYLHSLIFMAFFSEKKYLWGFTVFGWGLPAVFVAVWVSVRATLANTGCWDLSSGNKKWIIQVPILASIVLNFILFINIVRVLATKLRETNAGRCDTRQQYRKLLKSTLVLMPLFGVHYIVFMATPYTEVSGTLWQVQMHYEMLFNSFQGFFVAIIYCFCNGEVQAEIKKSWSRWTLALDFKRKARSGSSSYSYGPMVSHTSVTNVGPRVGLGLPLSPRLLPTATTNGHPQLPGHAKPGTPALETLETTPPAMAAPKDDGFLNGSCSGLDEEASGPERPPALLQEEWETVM

NC1CC1c1ccccc1 (stereo not drawn)
inactive: all assays above

NC(N)=NOCCC(N)C(=O)O (stereo not drawn)
inactive: [1] | [2] | [3] | [4] | [5] | [6] | [7] | [8]

CN(C)CCCN=c1c2ccccc2n(C)c2[nH]c(=O)n(C)c(=O)c12
inactive: [5]
active: [6] 19.3 µM

CC(=O)Oc1ccccc1C(=O)O
inactive: [5] | [6] | [7] | [8]

CCCCC(CC)COC(=O)c1ccc(N(C)C)cc1 (stereo not drawn)
inactive: [5] | [6] | [7] | [8]

CCC(=O)N[C@H]1CC[C@H](C(=O)N(C)c2ccc(-c3nc4ccccc4o3)cc2)C1
active: [5] 9.68 µM | [6] 3.43 µM | [7] 2.17 µM | [8] 3.43 µM

O=C(NO)c1ccccc1
inactive: [5] | [6] | [7] | [8]

N#CC[C@H](C1CCCC1)n1cc(-c2ncnc3[nH]ccc23)cn1
inactive: [5] | [6] | [7] | [8]

CCCCCCCCCCC(CO)CCCCCCCC (stereo not drawn)
inactive: [5] | [6] | [7] | [8]

CN(C)c1ccc(C2Nc3ccc4ccccc4c3C3=C2C(=O)CC(C)(C)C3)cc1Br (stereo not drawn)
inactive: [5] | [6] | [7] | [8]

Nc1ccc(O)c([N+](=O)[O-])c1
inactive: [5] | [6] | [7] | [8]

O=S(c1cc(Cl)cc(Cl)c1O)c1cc(Cl)cc(Cl)c1O
inactive: [5] | [6] | [7] | [8]

CC(C)(C)C(=O)Oc1ccc2c(c1)nc(NC(=O)c1cccc([N+](=O)[O-])c1)n2CCCO
inactive: [5] | [6] | [7] | [8]

CC(=O)Nc1ccc(O)cc1
inactive: [5] | [6] | [7] | [8]

CC(C)(C)c1cc(C(C)(C)C)c(NC(=O)c2c[nH]c3ccccc3c2=O)cc1O
inactive: [5] | [6] | [7] | [8]

CCOC(=O)C(C)Oc1cccc2c(=O)n(CC(=O)Nc3ccc4c(c3)OCCO4)ccc12 (stereo not drawn)
inactive: [5] | [6] | [7] | [8]

[O-][n+]1cccc(CO)c1
inactive: [5] | [6] | [7] | [8]

Brc1ccccc1-c1ccccc1
inactive: [5] | [6] | [7] | [8]

O=C(NOC[C@H](O)CO)c1ccc(F)c(F)c1Nc1ccc(I)cc1F
inactive: [5] | [6] | [7] | [8]

Cc1cc(C=c2sc3nc4ccccc4n3c2=O)c(C)n1-c1ccccc1
inactive: [5] | [6] | [7] | [8]

OCCn1cc(-c2cnc3nnn(Cc4ccc5ncccc5c4)c3n2)cn1
inactive: [5] | [6] | [7] | [8]

C[C@]12C[C@H](O)[C@H]3[C@@H](CCC4=CC(=O)CC[C@@]43C)[C@@H]1CC[C@@H]2C(=O)CO
inactive: [5] | [6] | [7] | [8]

CCN(c1ccccc1)c1cc(NC)[n+](C)c(C)n1
inactive: [5] | [6] | [7] | [8]

CN1Cc2cc(C(=O)N3CCC(C4CCNCC4)CC3)ccc2N[C@@H](CC(=O)O)C1=O
inactive: [5] | [6] | [7] | [8]

CCNC(=O)c1noc(-c2cc(C(C)C)c(O)cc2O)c1-c1ccc(CN2CCOCC2)cc1
active: [5] 0.611 µM | [6] 0.273 µM | [7] 0.544 µM | [8] 0.306 µM

Cc1cnc(Nc2ccc(F)cc2Cl)nc1-c1c[nH]c(C(=O)N[C@H](CO)c2cccc(Cl)c2)c1
active: [5] 19.3 µM | [6] 15.3 µM | [7] 7.69 µM | [8] 17.2 µM

CCCn1c(=O)c2[nH]c(C34CC5CC3C[C@@H](C5)C4)nc2n(CCC)c1=O
inactive: [5] | [6] | [7] | [8]

C1=CC2C3C=CC(C3)C2C1 (stereo not drawn)
inactive: [5] | [6] | [7] | [8]

Cn1c2cc(S(C)=O)sc2c2cnn(Cc3cccc(N)c3)c(=O)c21 (stereo not drawn)
inactive: [5] | [6] | [7] | [8]

C1Cc2[nH]nc(-c3nn[nH]n3)c2C1
inactive: [5] | [6] | [7] | [8]

O=C(C=Cc1cccnc1)NCCCCC1CCN(C(=O)c2ccccc2)CC1
active: [5] 0.0685 µM | [6] 0.0611 µM | [7] 0.0385 µM | [8] 0.0385 µM

Oc1c(I)cc(I)c2cccnc12
inactive: [5] | [6] | [7] | [8]

Clc1ccc(-c2nc3sccn3c2C=NOCc2ccc(Cl)c(Cl)c2)cc1
inactive: [5] | [6] | [7] | [8]

O=C(O)[C@@H](c1ccc(OCc2ccc3ccccc3n2)cc1)C1CCCC1
inactive: [5] | [6] | [7] | [8]

CC(=O)NCCC(=O)N[C@@H](CCC(N)=O)C(=O)N[C@@H](CO)C(=O)N[C@@H](CCC(N)=O)C(=O)N[C@@H](CCC(N)=O)C(=O)N[C@H](C(=O)N[C@@H](Cc1ccccc1)C(=O)N[C@]1(C)CCCCCCC=CCCC[C@@](C)(C(=O)N[C@@H](CCC(N)=O)C(=O)N[C@@H](CC(N)=O)C(N)=O)NC(=O)[C@H](CC(C)C)NC(=O)[C@H](CC(C)C)NC(=O)[C@@H](CCCNC(=N)N)NC(=O)[C@H](Cc2c[nH]c3ccccc23)NC(=O)[C@H](CC(C)C)NC(=O)[C@H](CC(N)=O)NC1=O)[C@H](C)O
inactive: [5] | [6] | [7] | [8]

CCN(CC)CCNC(=O)c1ccc(NC(C)=O)cc1
inactive: [5] | [6] | [7] | [8]

CC1=C(C/C=C(\C)CCC[C@H](C)CCC[C@H](C)CCCC(C)C)C(=O)c2ccccc2C1=O
inactive: [5] | [6] | [7] | [8]

Cc1cccc(C)c1NC(=O)c1ccccc1C(=O)O
inactive: [5] | [6] | [7] | [8]

CC(=O)Nc1ccc([C@H](C)C(=O)Nc2ncc(C(C)C)s2)cc1
active: [5] 3.06 µM | [6] 1.22 µM | [7] 0.611 µM | [8] 1.09 µM

N=C1N=C(N)c2cc3ccccc3cc21
inactive: [5] | [6] | [7] | [8]
